Source: PubChem BioAssay (NCI)
The panel holds about 83,000 compounds, 20% with a hit somewhere; the sample as a whole holds those more often.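 Step 1: grow cells in 96-well plates. Step 2: add test compound at a single concentration. Step 3: incubate 48 h. Step 4: record percent growth.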 Unmarked numbers belong to inactive results. Active and inactive are the calls of the source. How the source made its calls: active means growth percent below 10; inactive means the rest.

Test system: HL-60(TB) leukemia
Test: NCI-60 one-dose screen, 48 h (100 = growth as untreated, 0 = no growth, -100 = all killed)
Conditions: 10 µM unless noted

SMILES | growth
c1ccc([Se]CCCN2CCN(CCC[Se]c3ccccc3)CC2)cc1 | 105%
N#Cc1c(Oc2ccc([N+](=O)[O-])cc2)nc2sc3cc(Cl)ccc3n2c1=N | 151%
NC(=O)c1c(NC(=O)COC(=O)Cc2ccccc2F)sc2c1CCC2 | 135%
Clc1nc(-c2cccnc2)nc2sc3c(c12)CCCCCC3 | 102%
ClCc1cccc2c(CCl)cccc12 | 48.2%
O=C(/C=C/c1cc2ccccc2[nH]c1=O)c1ccc2c(c1)OCO2 | 79%
CC(C)C(C(=O)CCN(C)C)c1ccc(Cl)cc1 (stereo not given) | 81.4%
COc1ccc2nc(NNC(=O)c3cnccn3)c3cccn3c2c1 | -27.1% (active)
COc1cc2c(cc1OC)C1CCN3C(=O)CCC3N1CC2 (stereo not given) | 126%
O=C(/C=C/c1ccccc1)c1c[nH]c2ccccc2c1=O | -12.9% (active)
CC(=O)O[C@H]1CC[C@]2(C)[C@H]3CC=C4[C@@H]5CC(C)(C)CC[C@]5(C(=O)N5CCN(CCC#N)CC5)CC[C@@]4(C)[C@]3(C)CC[C@H]2C1(C)C | 12.9%
Cc1ccc2sc3c(NCCCN)nc4ccccc4c3c(=O)c2c1 | -27.1% (active)
Ic1ccc(Nc2nc3nonc3nc2Nc2ccc(I)cc2)cc1 | -50.2% (active)
COc1ccc(/C=c2\c(=O)n(-c3ccccc3)c3nn4c(=O)c(=O)[nH]nc4n23)cc1 | 112%
CC(=O)N(CC(O)CO)c1c(I)c(C(=O)NCCO)c(I)c(C(=O)NCC(O)CO)c1I (stereo not given) | 92.2%
COc1cc(-c2c(-c3ccccc3)c[nH]c2C(=O)NCCCO)c(OC)c2c1OCO2 | 91.4%
NC(=O)c1noc(C(=O)c2ccccc2)c1N | 93.7%
CCCCCN(CCCCC)CC(O)c1c(Cl)ccc2ccccc12 (stereo not given) | 87.6%
O=C(Nc1cccc(Br)c1)c1cc(=O)[nH]c2ccccc12 | 108%
CCNc1ncnc2n[nH]nc12 | 94.8%

SMILES | growth
OC(COc1ccccc1Cl)CN1CCN(c2ccc(Cl)cc2)CC1 (stereo not given) | 109%
COc1ccc(/C=C/C(=O)Nc2ccc(-c3nc4ccc(F)cc4s3)cc2)cc1 | 91.4%
COc1ccc(/C=C2\CN(C(=O)CCN3CCC(=NO)CC3)C/C(=C\c3ccc(OC)cc3)C2=O)cc1 | -14.4% (active)
Clc1ccc(-c2c3ccc(=[N+]4CCCCC4)cc-3oc3cc(N4CCCCC4)ccc23)cc1 | -42.3% (active)
FC1(F)CCN(Cc2c[nH]c3cc(Cl)ccc23)C[C@H]1CCc1ccccc1 | 62.1%
CC(=O)c1ccc(-n2c(-c3cc(-c4ccsc4)n[nH]3)n[nH]c2=S)cc1 | 112%
COc1ccc2nc3c(cc2c1)C(=O)CC(c1ccccc1)C3 (stereo not given) | -1.74% (active)
N#Cc1c(N)nc2c(nnn2-c2cccc(Br)c2)c1N | 95.9%
C[C@@H](Oc1cc(-n2cnc3ccc(CN4CCN(C)CC4)cc32)sc1C(N)=O)c1ccccc1C(F)(F)F | -19.4% (active)
O=c1c2cccc3c(N4CCOCC4)ccc(c32)c2nc3ccccc3n12 | 80.2%
COc1ccc(-c2ccc(NC(=O)Nc3ccc(Cl)c(C(F)(F)F)c3)c(C)n2)cc1 | 32.3%
CC1OC(n2c3ccccc3c3c4c(c5c6ccccc6[nH]c5c32)C(=O)N(CCN[C@@H]2CCC[C@H]2N)C4=O)CC(O)C1O (stereo not given in full) | 29.2%
COc1cc(/C=C(/C)C[N+](=O)[O-])ccc1O | 71.5%
Cc1ccc(-c2nc([P+](c3ccccc3)(c3ccccc3)c3ccccc3)c(S(=O)(=O)c3ccc(C)cc3)o2)cc1 | -14.4% (active)
Cc1ccc(NC(=O)c2sc3nc4c(cc3c2N)C(=O)CCC4)cc1C | -10.6% (active)
C=C1C(=O)O[C@H]2[C@H]1CC/C(CNC(=O)C(C)c1ccc(CC(C)C)cc1)=C\CC[C@@]1(C)O[C@@H]21 (stereo not given in full) | -24.4% (active)
COc1cc(N)c2nccc(C)c2c1OC | 96.2%
COc1ccc(C2[C@@H](c3ccccc3)C(=O)N2c2cc(OC)c(OC)c(OC)c2)cc1F (stereo not given in full) | -50.3% (active)
CC(C)(C)OC(=O)CC(S(=O)(=O)c1ccccc1)S(=O)(=O)c1ccccc1 | 76.2%
CC(=O)Oc1cc2ccccc2cc1C(C)C | 103%
